Where “and” joins values, the source holds several entries; their conditions need not be identical. Identical values can stand only once. A number with no mark means an inactive call. The rule behind the calls is not given here.

Sequence of Pantothenate synthetase (Mycobacterium tuberculosis (strain ATCC 25618 / H37Rv)) (P9WIL5 whole entry, looked up): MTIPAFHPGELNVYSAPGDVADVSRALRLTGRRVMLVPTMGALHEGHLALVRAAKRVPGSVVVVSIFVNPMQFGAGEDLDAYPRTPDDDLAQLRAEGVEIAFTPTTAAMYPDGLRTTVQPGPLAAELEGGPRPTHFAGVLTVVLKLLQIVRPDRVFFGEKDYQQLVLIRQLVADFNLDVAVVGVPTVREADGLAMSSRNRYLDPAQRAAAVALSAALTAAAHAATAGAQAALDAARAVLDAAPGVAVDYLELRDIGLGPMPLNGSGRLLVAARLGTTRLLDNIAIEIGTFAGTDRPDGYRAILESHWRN

This experiment has as its target Pantothenate synthetase (Mycobacterium tuberculosis (strain ATCC 25618 / H37Rv)) (UniProt P9WIL5). Kind of experiment: Recombinant Mtb pantothenate synthetase (PanC) inhibitors, coupled enzyme, confirmatory (AID 375).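 Note: 0% = full reaction with vehicle and 100% = no enzyme background.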 The settings on record: coupled enzyme assay; at 10 µM, stronger effect = higher value.
By inhibition is commonly meant the relative decrease from the control value, in per cent. With `NCC(O)COc1ccc2c(c1)OCO2` (stereo not given), the inhibition is 0%.
For `CC(C)Cc1ccc(C(C)C(=O)O)cc1` (stereo not given), the inhibition was 0%.
As for `CCN(CC)CCCN1C(=O)C(O)=C(C(=O)c2ccco2)C1c1ccc(C)o1` (stereo not given), the figure is 13%.
For `Cc1ccc(C2C3CN(C(C)C)CC=C3C(C#N)=C(N)C2(C#N)C#N)cc1` (stereo not given), the inhibition is 0%.
The result for `CCCn1c(C)nc2c(c1=O)c1nc3ccccc3nc1n2CCc1ccccc1` reads 4%; that for `CC(=O)Nc1cccc(NC(=O)CSc2nnnn2C(C)C)c1`, 5%.
`CCCCSc1nc(CCC)cc(=O)[nH]1`: the inhibition was 0%.
As for `CCc1nc2sc(C)c(C)c2c(=O)n1CCO`, the figure is 7%; as for `C=CCOc1ccc(/C=N/n2cncn2)cc1OC`, 0%.
`COc1ccc(-c2cn3cc(C)ccc3n2)cc1OC`: the inhibition is 8%.
In the case of `COC(=O)C1=C(N)Oc2cc(C)[nH]c(=O)c2C1c1ccncc1` (stereo not given), the inhibition was 0%.
Consider `CC(=O)Nc1c(C(=O)O)[nH]c2ccccc12`, for which the inhibition was 0%.
The result for `COc1cc(NC(=O)C(C)Oc2ccccc2)c(C(=O)O)cc1OC` (stereo not given) reads 0%.
The result for `c1ccc(CC2CCN(c3nc4ccccc4n4nnnc34)CC2)cc1` reads 11%; that for `CC(C)(C)n1nnnc1CN1CCC(NC(=O)NC2CCCCC2)CC1`, 0%.
The result for `O=C(CNS(=O)(=O)c1ccc(Br)s1)N1CCN(c2ncccn2)CC1` reads 0%; that for `N#C[C@@H]1[C@@H]2C(=O)N(c3ccc4c(c3)OCCO4)C(=O)[C@@H]2C2c3ccccc3C=CN21` (stereo not given in full), 2%.
Turning to `CCc1ccc(NC(=O)c2cc(-c3ccco3)on2)cc1`, the inhibition was 4%.
As for `CCOC(=O)c1ccc(NC(=O)CCc2nc(-c3cccc(C)c3)no2)cc1`, the figure is 2%.
As to `COc1ccc(-n2nc(C(=O)NCC(=O)NCC3CCCO3)c3ccccc3c2=O)cc1` (stereo not given), the inhibition is 0%.
The result for `CCCCc1c(O)nc(N2CCN(Cc3ccccc3)CC2)[nH]c1=O` reads 7%; that for `c1ccc(CN(CC2=NCCN2)c2ccccc2)cc1`, 0% and 2%; that for `CCCc1c(OCCCCc2nn[nH]n2)ccc(C(C)=O)c1O`, 0%.
The result for `O=C(O)CCNC(=O)c1ccccc1` reads 3%; that for `CCOC(=O)C1CCN(C(=O)c2ccc(Cl)c(Cl)c2)CC1`, 8%; that for `Cc1ccc(S(=O)(=O)N2CCCC2C(=O)OCc2ccco2)cc1` (stereo not given), 5%.
As to `Cc1nnc(NC(=O)c2ccccc2F)s1`, the inhibition was 0%.
`Cc1[nH]nc(N=CC2=C(O)CC(C)(C)CC2=O)c1-c1ccccc1`: the inhibition is 5%.
As for `NCc1cccc(-n2cccn2)c1`, the figure is 0%; as for `Cn1c(=O)[nH]c(=O)c2c1nc(N1CCCCC1)n2CCSc1ncccn1`, 0%.
As for `CCOC(=O)c1sc2nc(NC(=O)C(C)(C)C)sc2c1C`, the figure is 8%; as for `CCOC(=O)c1ccc(CC2S/C(=C(\C#N)C(C)=O)NC2=O)cc1` (stereo not given), 10%; as for `O=C1CC(Sc2nnc(-c3ccccc3)o2)C(=O)N1c1ccccc1` (stereo not given), 0%.
As for `CCOC(=O)C1CCCN(c2c(Nc3ccc(C)c(C)c3)c(=O)c2=O)C1` (stereo not given), the figure is 2%; as for `C=C(C)CSc1nnc2[nH]c(=O)cc(N)n12`, 0%; as for `COc1ccc(C(=O)Cn2c(N3CCCCC3)nc3c2c(=O)n(C)c(=O)n3C)cc1OC`, 6%.
Turning to `O=C(O)CCC(=O)c1c[nH]c2ccccc12`, the inhibition was 3%.
As to `COCCNC(=O)C(C)N(c1ccc(Oc2ccccc2)cc1)S(C)(=O)=O` (stereo not given), the inhibition was 0%.
As for `CC1Cc2ccccc2N1Cc1cc(=O)n2ccsc2n1` (stereo not given), the inhibition was 0%.
In the case of `COC(=O)c1[nH]c2cccc(C)c2c1NC(=O)CN1CCCc2ccccc21`, the inhibition was 1%.
